Active and inactive are the calls of the source. How the source made its calls: active means hit-call score of the fitted dose curve at least 0.9, where 1 is the maximum; inactive means score below 0.9.
These compounds were tested on Insulin Like Growth Factor 1 (IGF1), IGF1 (gene 3479) (assay: LTEA_HepaRG_IGF1: Life Technologies and Expression Analysis (LTEA) Assay for Insulin Like Growth Factor 1 (IGF1) using HepaRG (AID 2283506)). Conditions: mRNA level, 48 h; actives raise or lower the signal.
Procedure, shortened: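 Endpoint: IGF1 mRNA change by qRT-PCR, housekeeping-normalized, fitted bidirectionally relative to 0.5% DMSO vehicle. Human HepaRG cells were treated 48 h in serum-free induction medium, eight half-log concentrations topping at 100 uM.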

| SMILES | AC50 | outcome |
| --- | --- | --- |
| COCC(C)N(C(=O)CCl)c1c(C)csc1C (configuration not stated) | 50 µM (active) |  |
| COC(=O)c1c(C(F)F)nc(C(F)(F)F)c(C2=NCCS2)c1CC(C)C |  | inactive |
| Cn1c(-c2ccccc2)cc(-c2ccccc2)[n+]1C | 13.4 µM (active) |  |
| COC(=O)NS(=O)(=O)c1ccc(N)cc1 |  | inactive |
| CC(C)Nc1nc(Cl)nc(NC(C)C)n1 |  | inactive |
| COC(=O)NC(=S)Nc1ccccc1NC(=S)NC(=O)OC | 29.9 µM (active) |  |
| Clc1cccc(C(Cl)(Cl)Cl)n1 |  | inactive |
| COP(=S)(OC)Oc1ccc([N+](=O)[O-])c(C)c1 |  | inactive |
| CCOP(=S)(OCC)Oc1nc(Cl)n(C(C)C)n1 | 18.9 µM (active) |  |
| COc1cc(Cl)c(OC)cc1Cl |  | inactive |
| CCCCC(O)(Cn1cncn1)c1ccc(Cl)cc1Cl (configuration not stated) | 75.1 µM (active) |  |
| CNC(=O)N(C)c1nnc(C(C)(C)C)s1 |  | inactive |
| O=C(Nc1ccccc1-c1ccc(Cl)cc1)c1cccnc1Cl | 52.5 µM (active) |  |
| CCNC(=O)NC(=O)C(C#N)=NOC |  | inactive |
| CCN(CC)C(=O)C(C)Oc1cccc2ccccc12 (configuration not stated) | 66.3 µM (active) |  |
| CC1(C)CON(Cc2ccccc2Cl)C1=O | 25.6 µM (active) |  |
| CCOc1nc(C(Cl)(Cl)Cl)ns1 | 0.965 µM (active) |  |
| CN=C=S |  | inactive |
| C=C(C)CN(CC)c1c([N+](=O)[O-])cc(C(F)(F)F)cc1[N+](=O)[O-] |  | inactive |
| Nc1c(Cl)c(Cl)nc(C(=O)O)c1Cl |  | inactive |
| CC1(C)C(C=C(Cl)Cl)C1C(=O)OC(C#N)c1cccc(Oc2ccccc2)c1 (configuration not stated) | 50 µM (active) |  |
| Cc1cnc(C2=NC(C)(C(C)C)C(=O)N2)c(C(=O)O)c1 (configuration not stated) |  | inactive |

Source: PubChem BioAssay (EPA / NIEHS)
